Test results published in PubChem BioAssay AID1117319 (Southern Research Institute, 2015).
“And” between values parts separate entries of the source, which are not always exact repeats. Identical values can stand only once. Screen size: about 260,000 compounds; about 1,500 (0.58%) were called active. Inconclusive results (about 5%) are left out.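 The calls were made as follows: active = inhibition above a set limit at one or more doses, reproduced on every date tested; inconclusive = results disagree between test dates, or hit never tested in dose response; inactive = the rest.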 Only a sample is shown. Results with a measured potency or affinity are listed apart.

Biological target: Virion infectivity factor (Human immunodeficiency virus type 1 group M subtype B (isolate BH10)) + Virion infectivity factor (Human immunodeficiency virus type 1 group M subtype B (isolate BRU/LAI)) + Virion infectivity factor (Human immunodeficiency virus type 1 group M subtype B (isolate PCV12)) + Virion infectivity factor (Human immunodeficiency virus type 1 group M subtype B (isolate HXB2)) + DNA dC->dU-editing enzyme APOBEC-3G (Homo sapiens) (UniProt P69720+P69721+P69722+P69723+Q9HC16)
Test: HIV-1 Vif–A3G interaction blockers – biochemical, TR-FRET, GST-Vif 1-94, biotin-A3G peptide, dose response retest, primary screen (AID 1117319);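 also: Vif residues 1-94 fused to GST binding biotinylated APOBEC3G peptide 110-148; 0% = full assay without inhibitor and 100% = GST in place of GST-Vif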
Settings: TR-FRET GST-Vif / biotin-A3G peptide binding; hits give high values

inhibition, inactive:
CC(=O)N1Cc2ccccc2C(C)CC12CCCC2 (stereo not given) -6.77%, CC1(C)Cc2ccccc2C2CC(O)C(=O)N21 (stereo not given) 4.18%, NC(=O)c1ccc[n+](Cc2ccc(-c3ccccc3)cc2)c1 8.95%, Cc1ccc(CN2C(=O)c3ccccc3NC2c2cc(Br)ccc2O)cc1 (stereo not given) -3.39%, CCCCCCCCOC(=O)c1cc([N+](=O)[O-])c(Sc2ncnc3nc[nH]c23)c([N+](=O)[O-])c1 29.5%, CCOC(=O)C(C)(C)Sc1ncnc2nc[nH]c12 -1.07%, CCn1c(SCC(=O)NCCc2ccccc2)nc2sc3c(c2c1=O)CCN(C)C3 14.3%, COc1ccccc1CCc1nnc(CCC(=O)NCC[C@@H]2C[C@@H]3C=C[C@H]2C3)o1 2.31%, O=C(c1ccco1)N1CCN(Cc2cc(=O)c(OCc3ccccc3Cl)co2)CC1 -9.22%, N#CC(C#N)=C1C=C2C=C(N3CCCCCC3)CCC2CC1 (stereo not given) 8.28%, N#CC1=C(N)C2=CCCC[C@H]2[C@H](c2ccc(Br)cc2)C1(C#N)C#N 4.38%, Cc1nc(C(=O)O)nn1-c1cc(Cl)ccc1Cl 2.06%, Cc1cccc(N(C(=O)CNC(=O)c2ccco2)C(C(=O)NC2CCCC2)c2cccnc2)c1 (stereo not given) -6.56%, CN(C)S(=O)(=O)c1cccc(NC(=O)CSc2nncn2-c2ccccc2)c1 1.63%, COc1cc([C@H]2[C@@H]3CCCC[C@]3(O)CCN2Cc2ccccc2F)ccc1O 4.71%, O=C(CN1CC(=O)Oc2ccccc21)OCC(=O)c1cccc(Br)c1 20.7%, O=c1cc(-c2ccccc2)c2c([nH]1)CCCC2 -2.63%, O=c1cc(O)c(-c2ccccc2Cl)c(Cl)[nH]1 -2.11%, CC(c1ccccc1)n1c(SCC(=O)Nc2ccccc2)n[nH]c1=O (stereo not given) -10.8%, CCN(CC)c1ccc(C2Nc3cccc4cccc(c34)N2)c(O)c1 6.26%, Oc1ccccc1C1Nc2cccc3cccc(c23)N1 20%, Cc1ccc(-c2cc3cccc[n+]3cc2-c2ccc(C)cc2)cc1 10.5%, Cc1csc2cc(-c3cccc([N+](=O)[O-])c3)c(-c3cccc([N+](=O)[O-])c3)c[n+]12 1.42%, Cn1nccc1C(=O)Nc1ccc2c(c1)OCO2 -8.05%, O=C(CSc1nnc2scc(-c3ccc(Cl)cc3)n12)NCc1ccc2c(c1)OCO2 31.6%, Cc1c(NC(=O)CN2CCN(c3ccccc3)CC2)c(=O)n(-c2ccccc2)n1C 2.33%, Cc1c(NC(=O)CN2CCN(c3ccc(F)cc3)CC2)c(=O)n(-c2ccccc2)n1C -4.9%, C=CCn1c(=O)c2ccccc2n2c(SCc3nc4ccccc4s3)nnc12 0.94%, Cc1oc(-c2ccccc2F)nc1CS(=O)CC(=O)NCc1ccccc1 (stereo not given) -9.75%, Nn1cnnc1N/N=C/c1ccc(Cl)cc1Cl -0.88%, Cc1ccc(-c2cc(C(=O)Nc3c(C)n(C)n(-c4ccccc4)c3=O)no2)cc1 -0.77%, COc1ccc(-c2cc(C(=O)Nc3c(C)n(C)n(-c4ccccc4)c3=O)no2)cc1 -3.59%, Cc1c(NC(=O)c2cc(-c3ccccc3)on2)c(=O)n(-c2ccccc2)n1C -2.53%, COc1ccc(-c2cc(C(=O)Nc3c(C)n(C)n(-c4ccccc4)c3=O)no2)cc1OC -4.54%, Cc1ccc(NC(=O)C2CC(O)CN2C(=O)OCc2ccccc2)cc1C (stereo not given) -2.11%, CCc1nn2c(NCCOC)cc(C)nc2c1-c1ccc(F)cc1 -2.39%, CC1CCCCC1NC(=O)Cn1nnc2ccccc2c1=O (stereo not given) -5.45%, CCCN(C(=O)COc1ccc(C(C)=O)cc1OC)C1CCS(=O)(=O)C1 (stereo not given) -0.07%, CC(C)OCCCNCc1cccs1 -0.18%, C=CCSC1=N/C(=C\c2ccc(C(=O)O)cc2)C(=O)S1 -15.6%, CCCSC1=N/C(=C\c2ccsc2)C(=O)S1 0.21%, C=CCSC1=N/C(=C\c2ccsc2)C(=O)S1 2.35%, CCCSC1=N/C(=C\c2ccc3c(c2)OCO3)C(=O)S1 27%, CCSC1=N/C(=C\c2ccc(-c3ccccc3[N+](=O)[O-])o2)C(=O)S1 13.5%, CCOc1c(OC(C)=O)ccc(/C=C2\N=C(SCC)SC2=O)c1[N+](=O)[O-] 9.49%, COc1ccccc1NC(=O)NCCN1C(=O)C2C3C=CC(C3)C2C1=O (stereo not given) 4.08%, CCOC(=O)c1c(-c2ccc(Cl)cc2)cn2ccccc12 13.8%, COc1ccc(OC)c(NC(=O)c2ccccc2N(Cc2ccccc2)S(C)(=O)=O)c1 7.69%, CC(OC(=O)c1ccc(Cl)nc1)C(=O)NC1(C#N)CCCCC1 (stereo not given) 2.48%, COc1cccc(C(=O)NCC(c2ccc3c(c2)OCO3)N2CCN(c3ccc(F)cc3)CC2)c1 (stereo not given) -2.23%, CC(=O)N1CCOc2ccc(S(=O)(=O)NCCc3cccc(C)c3)cc21 2.22%, Cc1ccc2cc(CN(CCN3CCOCC3)Cc3nnnn3Cc3ccco3)c(=O)[nH]c2c1C 11.1%, Cc1ccc2cc(CN(Cc3ccc4c(c3)OCO4)Cc3nnnn3Cc3ccco3)c(=O)[nH]c2c1C -12.9% and 10.6%, COC(=O)c1ccc(Cn2nc(C)c(Cl)c2C)o1 3.48%, Clc1cccc(CON/C=N/c2ncnc3sccc23)c1 -6.38%, CC(=O)Nc1ccccc1OCC(=O)NCCC1=CCCCC1 -8.53%, CCN(CC)c1ccc2cc(C=O)c(=O)oc2c1 24.5%, CCN(CC)c1ccc2c(C)c(Cl)c(=O)oc2c1 -11.9%, CC(C)N=C1SCC(C)(/C=N/O)S1 (stereo not given) 5.98%, O=C1[C@@H]2C(Cc3ccc(O)cc3)NC3(C(=O)Nc4ccc(F)cc43)[C@@H]2C(=O)N1c1ccccc1 (stereo not given in full) -9.27%, O=C1[C@@H]2[C@H](Cc3ccc(O)cc3)N[C@]3(C(=O)Nc4ccccc43)[C@@H]2C(=O)N1c1ccc(F)cc1 3.97%, CCN=C1SC(CC(N)=O)C(=O)N1CC (stereo not given) 9.83%, Cc1nc(N2CCN(C(=O)c3ccco3)CC2)nc2c1C(=O)CC(C)C2 (stereo not given) -2.42%, COc1ccc(Cl)cc1NC(=O)c1cnccn1 3.9%, Cc1nc(N)c(C#N)c(-c2ccc3c(c2)OCO3)c1C -4.59%, Cc1[nH]c2ccccc2c1C(=O)CSc1nc2ccccc2[nH]1 30.3%, Cc1c(C)n(C(=O)CSc2ncn[nH]2)c2ccccc12 -2.61%, CSc1cccc(NC(=O)c2cnn3ccccc23)c1 1.6%, CC(=O)c1ccc(NC(=O)c2cnn3ccccc23)cc1 1.77%, COc1ccc(N2CCN(C(=O)CSc3ncn[nH]3)CC2)cc1 7.54%, COc1ccc(-n2nnnc2/C=C/Nc2cc(C(F)(F)F)ccc2OC)cc1 -7.87%, C=C(C1=CCN(S(=O)C(C)(C)C)[C@H]1CCO)c1ccccc1 (stereo not given in full) -5.4%, Cc1nc2nc(C)c(CCC(=O)N3CCN(c4ccccn4)CC3)c(C)n2n1 8.31%, Cc1nc2cc(-c3ccccc3)nn2c(C)c1CCC(=O)N1CCN(c2ccccc2)CC1 -3.02%, Cc1ccc(/C=N/n2cnc3sc4c(c3c2=O)CCCC4)o1 8.22%, CC(C)N(C(=S)Nc1cccnc1)c1ccccc1 4.04%, CCN(C(=S)Nc1cccnc1)c1ccccc1 -9.76%, O=[N+]([O-])c1ccccc1N/N=C/c1ccc2c(c1)OCO2 26.8%, Cc1c(-c2ccccc2)nc2ccccc2c1C(=O)NCc1cccs1 10.6%, COc1cc(NC(=O)c2cnn3c(C)cc(C)nc23)c(OC)cc1Cl 0.24%, Cc1ccc(NC(=O)c2cc3nc(C)cc(C)n3n2)cc1 3.27%, COc1cc(C2c3c([nH]c(=O)[nH]c3=O)Nc3ccc4ccccc4c32)cc(OC)c1OC (stereo not given) 1.71%, CCC(=O)N(c1nnc(SCC(=O)Nc2sccc2C(N)=O)s1)C1CC1 4.16%, CCN(CC)C(=O)c1ccc(-c2ccccc2)cc1 3.81%, Fc1ccc2c(c1)C1C=CCC1C(c1cc3c(cc1Br)OCO3)N2 (stereo not given) 1.91%, CCN(CC)C(=O)c1ccc(C)c(Br)c1 -4.6%, CCOC(=O)c1ccc2c(c1)C(=O)N(C1CCCCC1)C2=O 6.81%, O=C1CN(C(=O)c2c(F)cccc2F)C(c2ccccc2)c2cc(Br)ccc2N1 (stereo not given) -0.06%, CCOC(=O)c1ccc2nc(C)c3c(c2c1)OC(C)C3 (stereo not given) -3.24%, O=C(OC1CCCCC1)c1ccc(NC(=O)C2CCCCC2)cc1 2.8%, O=C(O)CCC(=O)Nc1ccc(C(=O)OC2CCCCC2)cc1 9.06%, CN1CC(=O)N(CC(=O)Nc2ccc(N3CCOCC3)cc2)C1=O -19.5%, O=C1OC(Cc2ccccc2)(c2ccccc2)c2ccccc21 (stereo not given) 3.92%, CN(C(=O)Cn1nnc(-c2cccnc2)n1)C1CCCCC1 8.32%, CCOP(=O)(OCC)C(NC(=O)Nc1ccc(C)c(Cl)c1)c1ccccc1 (stereo not given) 1.69%
